A selection: hits, their analogues and other compounds. The true share with any hit is near 3.4%.
NR2F2 inh = blocks human COUP-TFII nuclear receptor. P24468. HEK293T NGFI-A luciferase reporter, luminescence. inhibition, % at 8.6 µM. actives 0.7% (n = 370,000). AID 686940;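 active means inhibition above a per-plate cutoff, mean inhibition of test wells between control levels plus 3 SD, cut at about 38% in these data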;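 further: cells cotransfected with COUP-TFII expression vector driving the NGFI-A reporter; 0% = median of COUP-TF2 test wells and 100% = reporter-only cells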
Target sequence (P24468 whole entry, looked up): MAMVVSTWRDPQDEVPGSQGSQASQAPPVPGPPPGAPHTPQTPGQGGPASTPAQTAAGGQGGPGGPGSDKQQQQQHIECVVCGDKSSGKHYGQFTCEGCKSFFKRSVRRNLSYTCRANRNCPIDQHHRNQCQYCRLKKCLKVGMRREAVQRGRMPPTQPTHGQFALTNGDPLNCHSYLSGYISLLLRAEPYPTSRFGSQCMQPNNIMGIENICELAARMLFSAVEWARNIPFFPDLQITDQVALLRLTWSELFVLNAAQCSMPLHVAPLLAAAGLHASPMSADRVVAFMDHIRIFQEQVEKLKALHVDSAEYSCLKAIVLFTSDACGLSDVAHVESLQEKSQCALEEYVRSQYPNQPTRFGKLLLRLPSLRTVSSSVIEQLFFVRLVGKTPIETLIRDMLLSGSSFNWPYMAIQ
SMARCA2 act = increases SMARCA2 function in MMTV reporter cells; MG213 cells, MMTV-luciferase reporter, dexamethasone, overnight; activation, % at 9.1 µM; actives 1% (n = 370,000); in the data active means activation above about 7.8%;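 further: 0% = vehicle wells and 100% = reference activator wells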
GAA850 FXN act = frataxin GAA850 promoter activation. HEK293 lucGAA850 FXN promoter luciferase reporter, 24 h; percent of 10 µM SAHA response. activation, % at 6 µM. actives 0.56% (n = 360,000). AID 540364;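 active means activation above the average of all compounds screened plus 3 SD, cutoff fixed separately per campaign, cut at about 7.5% in these data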;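 further: 0% = DMSO wells and 100% = 10 µM SAHA wells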
Gli-Sufu block = Gli-Sufu pathway antagonism; Sufu-KO-LIGHT fibroblasts, Gli luciferase reporter luminescence; inhibition, % at 5 µM; actives 0.74% (n = 340,000); AID 588413;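 active means inhibition above about 55%, limit read from the data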;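 further: 0% = DMSO-treated cells and 100% = wells with medium but no cells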
GalR3 antagonist = blocks the human galanin receptor 3 | AID 651719 | HEK293 GalR3-CNG cAMP membrane potential fluorescence; galR3 body fused to GalR1 C-terminus | O60755 | actives 0.44% (n = 360,000) | inhibition, % at 3 µM;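 active means inhibition above the screen-wide average plus 3 SD, cut at about 13% in these data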;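 further: forskolin and galanin both at EC90 stimulate the cells; cAMP rise reported by CNG channel membrane potential dye signal; 0% = forskolin plus galanin with DMSO and 100% = forskolin alone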
H9c2 protect = modulators protecting cardiomyocytes from myocardial damage | H9c2 cardiomyocytes, H2O2 injury protection, ATPLite, 2 h | protection from H2O2 cell death, % at 20 µM | actives 0.63% (n = 360,000) | AID 588492;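 active means compounds giving at least 50% protection of heart cells from peroxide-induced death in the single-dose screen, raw or plate-pattern-corrected value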;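 further: 0% = DMSO wells with peroxide and 100% = DMSO wells without peroxide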
* hit, by the source's call.

For COc1ccc(-c2cc(=O)c3c(O)cc(O)cc3o2)cc1 the results were NR2F2 inh -45.6, SMARCA2 act 7.9*, GAA850 FXN act 0.2, Gli-Sufu block -22.6, GalR3 antagonist -4.8 and H9c2 protect -10.7.
Screening CCOC(=O)N1CCC(N2Cc3cccc(C(=O)Nc4ccc(OC)c(OC)c4)c3C2=O)CC1 returned NR2F2 inh 29.4, SMARCA2 act -2.1, GAA850 FXN act -5.2, Gli-Sufu block 4.3 and H9c2 protect 50.1*.
For COc1ccc(-n2c(SCC(=O)N/N=C(/C)c3cccc(O)c3)nc3ccccc3c2=O)cc1 the results were NR2F2 inh -6.8 and SMARCA2 act -4.2.
Clc1cccc(Nc2nc(-c3cccnc3)cs2)c1 was read as NR2F2 inh -5.5, SMARCA2 act 5.9, GAA850 FXN act 5.8, Gli-Sufu block -2.5, GalR3 antagonist 2.0 and H9c2 protect -14.8.
NCc1oc(-c2ccccc2)cc1C(=O)O was read as NR2F2 inh -9.5, SMARCA2 act 1.1, GAA850 FXN act 1.3, Gli-Sufu block -2.6, GalR3 antagonist -3.5 and H9c2 protect 5.4.
Screening O=C(O)C1C2CCC(O2)C1C(=O)NCc1ccc(Cl)cc1 (stereo not drawn) returned NR2F2 inh -6.3, SMARCA2 act -2.3, GAA850 FXN act 2.5, Gli-Sufu block 0.1, GalR3 antagonist -2.6 and H9c2 protect 19.2.
For O=C(Nc1ccc(CN2CCS(=O)(=O)CC2)cc1)c1ccc(F)cc1 the results were NR2F2 inh 11.2, SMARCA2 act 3.2, GAA850 FXN act 0.6, Gli-Sufu block 2.1, GalR3 antagonist -0.8 and H9c2 protect 1.6.
`NC(=N\N=Cc1ccco1)/C(N)=N/N=Cc1ccco1` gave NR2F2 inh -21.8, SMARCA2 act 6.5, GAA850 FXN act 1.9, Gli-Sufu block -22.4, GalR3 antagonist -4.6 and H9c2 protect 10.9.
For COC(=O)c1cc(NC(=O)Nc2cc(OC)ccc2OC)cc(C(=O)OC)c1 the results were NR2F2 inh 0.1, SMARCA2 act -2.9, GAA850 FXN act 0.0, Gli-Sufu block 6.4, GalR3 antagonist -3.3 and H9c2 protect 53.5*.
Screening O=C(NCc1ccc(F)cc1)C1CCN(S(=O)(=O)c2ccc3c(c2)OCCCO3)CC1 returned NR2F2 inh 1.7, SMARCA2 act 1.7, GAA850 FXN act -1.6, Gli-Sufu block 2.1, GalR3 antagonist -10.6 and H9c2 protect -2.6.
For O=C1/C(=C/c2ccc(F)cc2)Oc2cc(OC(=O)N3CCOCC3)ccc21 the results were NR2F2 inh -9.6, SMARCA2 act -0.6, GAA850 FXN act -0.5, Gli-Sufu block -21.6, GalR3 antagonist -0.8 and H9c2 protect 8.5.
Screening O=c1c(O)c(-c2ccc(O)c(O)c2)oc2cc(O)cc(O)c12 returned NR2F2 inh -18.0, SMARCA2 act -0.7, GAA850 FXN act -0.3, Gli-Sufu block -1.4, GalR3 antagonist -2.5 and H9c2 protect 94.8*.
For O=C1NC(c2cccs2)Nc2ccccc21 (stereo not drawn) the results were NR2F2 inh -28.0, SMARCA2 act 3.0, GAA850 FXN act 0.5, Gli-Sufu block 4.4, GalR3 antagonist -3.3 and H9c2 protect 66.3*.
O=C(NCc1ccccn1)C(=O)Nc1nc(C23CC4CC(CC(C4)C2)C3)cs1 was read as NR2F2 inh 0.5, SMARCA2 act -4.6, GAA850 FXN act 1.0, Gli-Sufu block -4.4, GalR3 antagonist -2.4 and H9c2 protect -1.6.
Screening Cc1ccccc1C(=O)Nc1cccc(NC(=O)c2ccccc2[N+](=O)[O-])c1 returned NR2F2 inh 2.5, SMARCA2 act 1.4, GAA850 FXN act 1.5, Gli-Sufu block -3.5, GalR3 antagonist -4.0 and H9c2 protect 2.3.
Cc1ccccc1C(=O)Oc1ccccc1N1C(=O)C2CC=CCC2C1=O (stereo not drawn) was read as NR2F2 inh -1.4, SMARCA2 act -3.4, GAA850 FXN act 2.6, Gli-Sufu block 9.1, GalR3 antagonist 1.2 and H9c2 protect -0.2.
N#C/C(=C\c1cn(-c2ccccc2)nc1-c1cccnc1)c1nnc2n1CCCCC2 was read as NR2F2 inh 2.8, SMARCA2 act 1.8, GAA850 FXN act -0.1, Gli-Sufu block -20.0, GalR3 antagonist -4.0 and H9c2 protect 51.0*.
For COc1ccc2[nH]c3c(c2c1)CCNC3c1ccc([N+](=O)[O-])o1 (stereo not drawn) the results were NR2F2 inh 10.6, SMARCA2 act -0.9, GAA850 FXN act -1.7, Gli-Sufu block -7.6, GalR3 antagonist -8.1 and H9c2 protect 60.5*.
Screening C=C(C)c1sc(-c2ccccc2)nc1C returned NR2F2 inh -5.7, SMARCA2 act 1.0, Gli-Sufu block -0.2 and GalR3 antagonist -6.6.
CC(=O)Nc1ccc(NC(=O)c2nc(S(=O)(=O)Cc3ccccc3)ncc2Cl)cc1 was read as NR2F2 inh -36.4, SMARCA2 act -10.5, GAA850 FXN act 6.0, Gli-Sufu block 5.3, GalR3 antagonist -5.7 and H9c2 protect -17.3.
Screening CCCCN(CC)CCNC(=S)Nc1ccc2nc(N3CCN(C)CC3)cc(C)c2c1 returned NR2F2 inh 3.4, SMARCA2 act 5.0, GAA850 FXN act 0.3, Gli-Sufu block 14.3, GalR3 antagonist -10.0 and H9c2 protect 7.9.
Screening CC(=O)Nc1ccc(NS(=O)(=O)c2cc(-c3n[nH]c(=O)c4ccccc34)ccc2C)cc1 returned NR2F2 inh -10.9, SMARCA2 act -1.7, GAA850 FXN act -0.2, Gli-Sufu block -3.7, GalR3 antagonist -4.1 and H9c2 protect 56.0*.
`O=C(c1ccc(Br)o1)N1CCN(c2ccc3nnc(-c4ccc(F)cc4)n3n2)CC1` gave NR2F2 inh 12.2, SMARCA2 act -2.3, GAA850 FXN act 1.6, Gli-Sufu block 2.9, GalR3 antagonist -0.7 and H9c2 protect 51.9*.
O=C(Nc1nnc(C2CC2)s1)c1cc(-c2ccccc2)nn1-c1ccccc1 was read as NR2F2 inh 15.2, SMARCA2 act -0.9, GAA850 FXN act 1.3, Gli-Sufu block 3.8, GalR3 antagonist 4.9 and H9c2 protect 51.6*.
COc1ccc2nc3n(c(=O)c2c1)-c1ncccc1C(=O)NC3Cc1ccccc1 (stereo not drawn) was read as NR2F2 inh -12.7, SMARCA2 act 3.5, GAA850 FXN act 1.2, GalR3 antagonist -4.5 and H9c2 protect 9.4.
Screening Cc1cccnc1C(NC(=O)C1CCN(Cc2ccc(Oc3ccccc3)cc2)CC1)c1ccccc1 (stereo not drawn) returned GAA850 FXN act -3.6 and H9c2 protect -4.4.
For CCc1cc2c(=O)[nH]c(-c3ccccn3)nc2s1 the results were NR2F2 inh -36.9, SMARCA2 act -8.6, GAA850 FXN act -16.3, Gli-Sufu block 58.2*, GalR3 antagonist -5.2 and H9c2 protect 7.1.
Cc1nc2ccccc2c(=O)n1/N=C/C=C/c1ccccc1 was read as NR2F2 inh -17.5, SMARCA2 act -5.1, GAA850 FXN act -0.6, Gli-Sufu block -1.8, GalR3 antagonist -1.3 and H9c2 protect 7.0.
Screening Cc1ccc(C(C)C)c(OCc2ccc(C(=O)N/N=C/c3ccc(O)cc3O)cc2)c1 returned NR2F2 inh 12.9, SMARCA2 act -7.8, GAA850 FXN act -9.4, Gli-Sufu block 35.4, GalR3 antagonist 23.2* and H9c2 protect 57.1*.
Screening Cc1cc(N)n(-c2cc(C)c3ccccc3n2)n1 returned NR2F2 inh -30.6, SMARCA2 act 7.9*, GAA850 FXN act 6.6, Gli-Sufu block -4.0, GalR3 antagonist -2.1 and H9c2 protect -29.8.
Screening COC(=O)c1ccc2c(c1)N(Cc1nc(-c3ccc(Cl)cc3)oc1C)C(=O)C1CCCN21 (stereo not drawn) returned NR2F2 inh -9.6, SMARCA2 act -1.2, GAA850 FXN act 1.0, Gli-Sufu block -1.0, GalR3 antagonist 0.6 and H9c2 protect -1.5.

Screens as filed in PubChem BioAssay.
